# Results published in PubChem BioAssay (NCATS).
# Records with an inconclusive call do not appear. The source made the active and inactive calls. Calls come from the whole dose curve; as a rule, active = well fitted inhibition curve with a large enough effect; inconclusive = small, poorly fitted or top-dose-only effect; inactive = no such curve, though single readings can be large or run the other way.
# Target: Retinaldehyde dehydrogenase 3 (Homo sapiens) (UniProt P47895)
# Experiment: qHTS for Inhibitors of the Aldehyde Dehydrogenase Family (ALDH1A3) Confirmatory screens (AID 2061311); note: nearly all actives have a fitted effect of over 60% in size
# Conditions: ALDH inhibition qHTS; series mostly up to 46 µM; activity change, negative = inhibition: at the top concentration
# % is set by controls: 0 for no effect and ±100 for the full control effect; potency is the fitted concentration of half-maximal effect.
SMILES,"activity change, negative = inhibition",Potency,outcome
NC(=O)N1CCN(c2nc(-c3ccc(Br)cc3)cs2)CC1,4.32% (inactive),,
Cc1cnc(-c2ccccc2C(C)C)nc1NCC1CN(c2cccnc2)C1,,11.3 µM (active),
COc1cccc(-c2no[n+]([O-])c2C#N)c1,-17.2% (inactive),,
Cc1cnc(-c2ccccc2C(C)O)nc1NCC1CCN(c2cccnc2)CC1 (configuration not stated),-15.1% (inactive),,
C[C@H]1[C@H](/C=C/c2ccc(-c3ccccc3C#N)cn2)[C@@H]2[C@@H](C)OC(=O)[C@@H]2C[C@@H]1C,-17% (inactive),,
CCOc1ccccc1-c1nnc2n1N=C(c1cccc(OC)c1)CS2,,,inactive
O=C(Nc1cncc(O)c1)c1cccs1,,12.7 µM (active),
O=C1CC(c2ccccc2)CC2=C1C1(CCCC1)N=C(Nc1nc3ccccc3o1)N2 (configuration not stated),-2.05% (inactive),,
CC(=O)N1CCN(c2ccc(NCc3ccc(C)cc3)cc2)CC1,,22.5 µM (active),
CC(=O)NC(c1ccco1)c1cc(Cl)c2ccc(N3CCCCC3)nc2c1O (configuration not stated),,11.3 µM (active),
N#CC1CCN(c2nc(-c3ccc(Br)cc3)cs2)CC1,-14.1% (inactive),,
CS(=O)(=O)c1ccc(C(=O)OCC(=O)N2Cc3ccccc3C2)cc1[N+](=O)[O-],,28.2 µM (active),
CN1CCN(c2cccc(CNc3nn4c(=O)c5ccccc5nc4s3)c2)CC1,-15.2% (inactive),,
Clc1ncoc1-c1c[nH]c2ccccc12,4.41% (inactive),,
CN1CCN(c2nn3c(=O)c4ccccc4nc3s2)CC1,,8.96 µM (active),
C#Cc1nc(Nc2cccc(Cl)c2)nc(NC2CCCC2)n1,,14.1 µM (active),
O=C1c2ccccc2NC(c2ccc(-c3ccccc3F)o2)N1O (configuration not stated),0.0254% (inactive),,
